Among the data in PubChem BioAssay AID1631 (National Center for Advancing Translational Sciences (NCATS), 2009) are Potency and activation values, retold here.

The whole screen tested about 260,000 compounds, of which about 890 (0.34%) were called active. A call without a number means that no potency is given here. Inconclusive results (about 1%) are left out. This is one part of a sample in which actives are shown more often than they occur. Calls come from the whole dose curve; as a rule, active = well fitted activation curve with a large enough effect; inconclusive = small, poorly fitted or top-dose-only effect; inactive = no such curve, though single readings can be large or run the other way.
Potency is the fitted concentration of half-maximal effect.

Pyruvate kinase PKM (Homo sapiens), sequence (P14618 whole entry, looked up, canonical isoform): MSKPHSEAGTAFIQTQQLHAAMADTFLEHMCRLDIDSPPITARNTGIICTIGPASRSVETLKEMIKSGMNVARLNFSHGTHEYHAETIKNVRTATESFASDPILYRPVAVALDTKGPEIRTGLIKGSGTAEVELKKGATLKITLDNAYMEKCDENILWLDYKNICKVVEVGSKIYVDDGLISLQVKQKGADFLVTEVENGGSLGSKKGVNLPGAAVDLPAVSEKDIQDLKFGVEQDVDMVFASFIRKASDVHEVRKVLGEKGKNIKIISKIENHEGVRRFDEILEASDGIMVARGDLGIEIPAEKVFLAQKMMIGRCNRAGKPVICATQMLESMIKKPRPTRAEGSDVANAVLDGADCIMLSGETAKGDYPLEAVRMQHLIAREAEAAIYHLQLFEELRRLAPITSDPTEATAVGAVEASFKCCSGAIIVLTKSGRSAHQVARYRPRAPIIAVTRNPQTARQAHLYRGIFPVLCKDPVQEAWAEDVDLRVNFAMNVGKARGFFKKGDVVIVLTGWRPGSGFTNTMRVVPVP

The target in this assay is Pyruvate kinase PKM (Homo sapiens) (UniProt P14618). Nature of the assay: qHTS Assay for Activators of Human Muscle isoform 2 Pyruvate Kinase. Note: nearly all actives have a fitted effect of over 55% in size. The note with it: purified PKM2, Kinase-Glo ATP luminescence; Potency: activation; series mostly up to 57.5 µM. The source says:
NIH Chemical Genomics Center [NCGC] Matthew G. Vander Heiden, M.D., Ph.D. [Harvard Medical School, 77 Avenue Louis Pasteur, Boston, MA 02115] MLPCN Grant: 1 R03 MH085679-01 NCGC Assay Overview: Human pyruvate kinase muscle 2 (hPK-M2) enzyme was supplied as a highly purified (>95% pure) preparation from Harvard Medical School and assayed for its ability to generate ATP from ADP using phosphoenolpyruvate (PEP) as a substrate. ATP generation was detected in a coupled reaction by luciferase-mediated luminescence, an ATP-dependent process. […] The enzyme was assayed at an intermediate level of activity to screen for both inhibitors and activators.
NCGC Assay Protocol Summary: Three uL of substrate mix (at r.t.) in assay buffer (50 mM Imidazole pH7.2, 50 mM KCl, 7 mM MgCl2, 0.01% Tween 20, 0.05% BSA) was dispensed into white solid bottom 1,536 well microtiter plates so that the final concentrations of substrates in the assay were 0.1 mM ADP and 0.5 mM PEP. 23 nL of compound were delivered by a pin tool and 1 uL of enzyme mix in assay buffer (4 degree Celsius) was added. Plates were incubated at room temperature for 1 hour. Two uL of detection mix (Kinase-Glo, Promega; at 4 degree Celsius protected from light) was added and luminescence read by a ViewLux (Perkin Elmer) at 5 second exposure/plate. Data were normalized to the uninhibited and AC100 inhibition (no enzyme). To monitor activation, the first column contained a titration of the activator, NCGC00031955-01 (16-point 1:2 dilutions in duplicate starting at 57 uM) and the first 16 rows of column 4 contained 57 uM of NCGC00031955-01.
A general note: qHTS replaces the single test concentration by a dilution series.
For the compound `COc1ccccc1CN1CCN(C(c2ccccc2)c2ccccc2)CC1`, the Potency result is “inactive”.
Take `CCOc1ccccc1N1C(=O)CC(Sc2nccc(C)n2)C1=O` (stereo not given): the Potency entry was “inactive”.
Take `C=CCNC(=O)CSc1nc2scc(-c3ccco3)c2c(=O)n1CC=C`: the Potency result is “inactive”.
`C=CC(=O)c1ccc2ccccc2c1`: the Potency is 10 µM (active).
As for `CCCCC(=O)Nc1ccccc1N1CCN(c2ccc(F)cc2)CC1`, the activation was -1.04% [at 11.5 µM, 0% is enzyme alone, no compound] (inactive).
Take `CCCCC(C(=O)NC(C)(C)C)N(Cc1ccccc1)C(=O)c1snc(C(N)=O)c1N` (stereo not given): the Potency entry is “inactive”.
Still for that read-out and setting: as for `CCCNC(=O)c1ccc(N2CCC3(CC2)CC(c2ccc(Cl)cc2)=NO3)c([N+](=O)[O-])c1`, the entry is “inactive”; as for `Cn1c(SCC(=O)N2CCCCC2)nc2c(c1=O)SCC2`, “inactive”.
For the compound `COC(=O)CN1C(=O)[C@H]2[C@@H](C3CC3)N3C(=O)CN(Cc4ccc(-c5ccccc5)cc4)C(=O)[C@@]3(Cc3ccccc3)[C@H]2C1=O`, the Potency result was “inactive”.
Consider `Cc1ccc(S(=O)(=O)c2c(N)n(C)c3nc4ccccc4nc23)cc1`, for which the Potency was 12.6 µM (active).
Still for that read-out and setting: as for `CCCn1c(C2CCCN2c2nc(-c3ccc(OC)cc3)cs2)nc2ccccc21` (stereo not given), the entry is “inactive”; as for `O=C(Nc1nnc(C2=COCCO2)o1)c1ccc([N+](=O)[O-])s1`, “inactive”.
On the same count and under the same terms, as for `COC(=O)c1ccc(COc2ccc(/C=C/C(=O)c3ccc(OC)c(CSCC(=O)O)c3)cc2OC)cc1`, the entry is “inactive”; as for `C=CCn1c(SCc2csc(C)n2)nc2scc(-c3ccc(C)o3)c2c1=O`, 10 µM (active).
`Cc1cccc(N2CCN(C(=O)c3cccc(N4C(=O)C5C6C=CC(C6)C5C4=O)c3)CC2)c1C` (stereo not given): the Potency entry is “inactive”.
The same measure, in the same setting: as for `CCOc1cc(/C=C(\C#N)c2nc(-c3cccs3)c(NC(C)=O)s2)ccc1O`, the entry is “inactive”; as for `COc1ccc(C(=O)CC(=O)c2ccc(C)cc2)c(O)c1`, “inactive”; as for `O=C(NC(=S)Nc1ccc(Cl)cc1Cl)C1CC1`, “inactive”.
Consider `COc1ccc(OCc2cc(C(=O)N3CCCC3)no2)c2ccccc12`, for which the Potency result was “inactive”.
On to `Cc1cc(NC(=O)CSc2nnc(-c3ccc(Cl)s3)o2)no1`, for which the Potency is 2.51 µM (active).
With `CC(C)c1ccc(NC2CCCN(C(=O)c3ccncc3)C2)cc1` (stereo not given), the Potency result is “inactive”.
On the same count and under the same terms, to `O=C(Nc1ccc(Cl)cc1)c1cccc(OC(=S)N2CCOCC2)c1` belongs “inactive”.
Regarding `COc1ccc(-c2nn(-c3ccccc3)cc2/C=C2/SC(=S)N(CCCC(=O)O)C2=O)c(C)c1`, the activation was -3.19% [at 11.5 µM, 0% is enzyme alone, no compound] (inactive).
As for `CCOC(=O)c1cccc(NC(=O)C2CCN(c3ncnc4c3nc3n4CCCCC3)CC2)c1`, the activation is 0.194% [at 0.46 µM, 0% is enzyme alone, no compound] (inactive).
As to `CCCOc1ccc(/C=N/NC(=O)C2CC2)c(OCCC)c1`, the Potency entry was “inactive”.
`Cc1cc(C)cc(OCc2nnc(SCC(=O)Nc3ccccc3)o2)c1`: the Potency entry was “inactive”.
On to `CCOC(=O)c1csc(CCNC(=O)c2oc3c(Cl)cc(C)cc3c2C)n1`, for which the Potency result was “inactive”.
The same measure, in the same setting: to `Cc1cccc(-n2ncc(Cl)c(Cl)c2=O)c1` belongs “inactive”.
Same read-out and setting: as for `C=C(C)Cn1c(SCC(=O)NCc2ccco2)nc2sc3c(c2c1=O)CCC3`, the entry is “inactive”.
For `COc1ccc(N2CCN(S(=O)(=O)c3ccc4c(c3)NC(=O)C(C)C(=O)N4)CC2)cc1` (stereo not given), the Potency result is “inactive”.
For the compound `COc1ccc(N2CCN(S(=O)(=O)CCNC(=O)C34CC5CC(CC(C5)C3)C4)CC2)cc1`, the Potency entry is “inactive”.
The same measure, in the same setting: as for `COC(=O)COc1ccc(S(=O)(=O)Nc2ccc(NC(C)=O)cc2)cc1`, the entry is “inactive”; as for `O=C(CNc1cccc(S(=O)(=O)N2CCCCC2)c1)Nc1ccccc1F`, “inactive”; as for `Cc1ccc2nc(C)cc(N/N=C/c3ccc(F)cc3)c2c1`, 15.8 µM (active).
On the same count and under the same terms, as for `CCC(C)(C)NC(=O)C(c1ccc(O)cc1)N(Cc1ccco1)C(=O)CCC(=O)Nc1ccccn1` (stereo not given), the entry is “inactive”.
The same measure, in the same setting: as for `Cc1c(C=O)c2ccccc2n1CCOc1ccccc1`, the entry is “inactive”; as for `Cc1ccc(C(=O)c2coc3ccc(O)c(CN(C)C)c23)cc1`, “inactive”.
For the compound `Fc1ccc(/C=N/Nc2nc(-c3cccnc3)nc3ccccc23)cc1`, the Potency result was “inactive”.
For `O=C(Nc1ccc(N2CCOCC2)c(Cl)c1)c1ccc(S(=O)(=O)N2CCOCC2)cc1`, the Potency result is “inactive”.
On the same count and under the same terms, to `CC/C(O)=N\S(=O)(=O)c1ccc(N=NN(C)C)cc1` belongs “inactive”.
As for `CC/C=C/C(=O)N1CC2(CC(c3cccc(NC(=O)CC)c3)=NO2)C[C@H]1C(N)=O` (stereo not given in full), the Potency result is “inactive”.
Regarding `COc1ccc(C2CC(c3ccc([N+](=O)[O-])cc3)=NN2C(C)=O)cc1` (stereo not given), the Potency is 12.6 µM (active).
Regarding `COc1cc(/C=N\Nc2nc(-c3cccs3)c(NC(C)=O)s2)ccc1O`, the Potency was 11.2 µM (active).
Same read-out and setting: to `CC[C@]1(c2ccccc2OC)C(=O)N(C(=O)OC)N1C(=O)OC` belongs “inactive”; to `O=C(N/N=C\c1cc2c(cc1Cl)OCO2)c1ccc(Br)s1`, “inactive”; to `Cc1nc(SCC(=O)N2CCc3ccccc3C2)c2c(C)c(C)sc2n1`, “inactive”.
As for `COc1ccc(CN2CCCC(N3CCc4ccccc4C3)C2)c(O)c1` (stereo not given), the Potency entry was “inactive”.
On the same count and under the same terms, as for `COc1ccccc1CCNS(=O)(=O)c1cn(C)nc1C`, the entry is “inactive”.
Still for that read-out and setting: as for `O=C(NCCN1CCN(C(=O)c2cccc([N+](=O)[O-])c2)CC1)C(=O)NCc1ccc(Cl)cc1`, the entry is “inactive”; as for `O=C(NCc1ccco1)c1cccn2c(=O)c3c4c(sc3nc12)CCCC4`, 25.1 µM (active).
